Records with an inconclusive call do not appear. The source made the active and inactive calls. Calls come from the whole dose curve; as a rule, active = well fitted activation curve with a large enough effect in the signal ratio in the repeat runs (not every such curve was filed as active); inconclusive = weak or mixed curves, or effect the other way; inactive = no such curve, though single readings can be large or run the other way; the % refers to the signal ratio.
Biological target: Peroxisome proliferator-activated receptor gamma (Homo sapiens) (UniProt P37231)
Sequence (P37231 whole entry, looked up): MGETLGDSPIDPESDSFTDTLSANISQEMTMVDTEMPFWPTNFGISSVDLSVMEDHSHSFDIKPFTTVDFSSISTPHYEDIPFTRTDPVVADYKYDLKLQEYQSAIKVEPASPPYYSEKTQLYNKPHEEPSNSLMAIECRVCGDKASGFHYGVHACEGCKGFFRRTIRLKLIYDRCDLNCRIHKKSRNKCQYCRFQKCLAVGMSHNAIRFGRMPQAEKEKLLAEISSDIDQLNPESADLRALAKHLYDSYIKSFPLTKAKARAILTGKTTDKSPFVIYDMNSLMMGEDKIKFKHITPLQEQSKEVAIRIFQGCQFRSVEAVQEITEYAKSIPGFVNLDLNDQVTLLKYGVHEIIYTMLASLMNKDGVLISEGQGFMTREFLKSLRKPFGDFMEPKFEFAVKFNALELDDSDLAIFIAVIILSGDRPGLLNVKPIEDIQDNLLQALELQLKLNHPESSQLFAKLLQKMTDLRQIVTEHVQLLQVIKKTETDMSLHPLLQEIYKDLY
Assay: qHTS assay to identify small molecule agonists of the peroxisome proliferator-activated receptor gamma (PPARg) signaling pathway (AID 743094)
Conditions: HEK293H PPARg-UAS-bla, beta-lactamase FRET ratio, 17 h; series mostly up to 57 µM; activation: at the top concentration
Description: U.S. Tox21 Program National Center for Advancing Translational Sciences [NCATS] NIH Chemical Genomics Center [NCGC] U.S. Environmental Protection Agency [EPA] National Institutes of Environmental Health Sciences [NIEHS] National Toxicology Program [NTP] U.S. Food and Drug Administration [FDA] Tox21 Assay Overview: The peroxisome proliferator-activated receptors (PPARs) are lipid-activated transcription factors of the nuclear receptor superfamily with three distinct subtypes namely PPAR alpha, PPAR delta (also called PPAR beta) and PPAR gamma (PPARg). All these subtypes heterodimerize with Retinoid X receptor (RXR) and these heterodimers regulate transcription of various genes. PPAR-gamma receptor (glitazone receptor) is involved in the regulation of glucose and lipid metabolism. To identify the compounds that activate PPAR-gamma signaling, GeneBLAzer PPAR gamma UAS-bla HEK293H cell line (Invitrogen, Carlsbad, CA, USA) containing a beta-lactamase reporter gene under control of the control of an upstream activator sequence (UAS) stably integrated into HEK293H cells was used to screen Tox21 compound library.
Tox21 Assay Protocol Summary: PPARg-bla cells were dispensed at 3000 cells/6uL/well in 1536-well black wall/clear bottom plates using a Multidrop Combi (Thermo Fisher Scientific, Waltham, MA) dispenser. After the assay plates were incubated at 37C and 5% CO2 for 5 h, 23 nL of compounds dissolved in DMSO, positive controls or DMSO only was transferred to the assay plate by a Pintool station (Kalypsys, San Diego, CA). The assay plates were incubated at 37C for 17 h. After 1 uL of LiveBLAzerTM B/G FRET substrate was added using a Bioraptr Flying Reagent Dispenser (FRD) workstation (Beckman Coulter, Indianapolis, IN, USA), the plates were incubated at room temperature for 1 h, and fluorescence intensity was measured by an Envision plate reader (PerkinElmer, Shelton, CT).
% is set by controls: 0 for no effect and ±100 for the full control effect.

Structure (SMILES) | activation | Potency
COc1ccc2c(c1OC)C(=O)O[C@@H]2[C@H]1c2cc3c(cc2CCN1C)OCO3 | -0.0216% (inactive) | –
NC1CCC(CC2CCC(N)CC2)CC1 (stereo not given) | 0.457% (inactive) | –
CCOC(=O)CCN(SN(C)C(=O)Oc1cccc2c1OC(C)(C)C2)C(C)C | 2.07% (inactive) | –
CC(=O)C(Cl)C(=O)N(C)C (stereo not given) | 0.0782% (inactive) | –
CNC(=O)/C=C(\C)OP(=O)(OC)OC | 0.124% (inactive) | –
Clc1ccc(C(c2ccc(Cl)cc2)C(Cl)Cl)cc1 | – | inactive
CNC(=O)O/N=C(\C)C(C)S(C)(=O)=O (stereo not given) | 2% [at 765 µM] (inactive) | –
CSC(C)(C)/C=N/O | 0.519% (inactive) | –
CC(C)(C)c1ccc(OP(=O)(Oc2ccccc2)Oc2ccccc2)cc1 | 3.36% [at 78.9 µM] (inactive) | –
C#CCO | -3.45% (inactive) | –
CCC(C)Nc1c([N+](=O)[O-])cc(C(C)(C)C)cc1[N+](=O)[O-] (stereo not given) | -5.12% (inactive) | –
COC(=O)c1cc(Oc2ccc(Cl)cc2Cl)ccc1[N+](=O)[O-] | -0.938% (inactive) | –
CCC1(CC)C(=O)N=C(O)NC1=O | -0.307% (inactive) | –
COP(=S)(NC(C)C)Oc1ccc(C)cc1[N+](=O)[O-] (stereo not given) | -5.64% (inactive) | –
COc1cnc(OC)n2nc(NS(=O)(=O)c3c(OCC(F)F)cccc3C(F)(F)F)nc12 | -0.352% (inactive) | –
O=c1c2ccccc2c(=O)c2c1cc(Cl)c1[nH]c3c([nH]c12)c(Cl)cc1c(=O)c2ccccc2c(=O)c13 | 0.495% (inactive) | –
N#CSCc1ccccc1 | 0.485% [at 78.9 µM] (inactive) | –
BrCC(Br)(Br)Br | 6.69% [at 78.9 µM] (inactive) | –
CCCCN(CCCC)C(=S)S | -1.88% (inactive) | –
Cc1nn(-c2cc(NS(C)(=O)=O)c(Cl)cc2Cl)c(=O)n1C(F)F | -6.52% (inactive) | –

Structure (SMILES) | activation | Potency
CC[C@]1(O)CC[C@H]2[C@@H]3CCC4=CCCC[C@@H]4[C@H]3CC[C@@]21C | -9.66% (inactive) | –
O=C(N[C@H]1N=C(c2ccccc2F)c2cccc3c2N(CC3)C1=O)c1cc2ccccc2[nH]1 | 3.5% (inactive) | –
CCNc1nc(NC(C)C(C)C)nc(SC)n1 (stereo not given) | 0.443% (inactive) | –
Cc1ccn2nc(S(=O)(=O)Nc3c(F)cccc3F)nc2n1 | -4.61% (inactive) | –
Nc1nc(N)nc(Cl)n1 | 0.799% (inactive) | –
CNN | -3.18% [at 78.9 µM] (inactive) | –
N#Cc1c[nH]cc1-c1cccc2c1OC(F)(F)O2 | 3.56% (inactive) | –
O=[N+]([O-])c1ccccc1-c1ccccc1 | -0.945% (inactive) | –
Oc1ccc(Cl)c(Cl)c1 | -11.6% (inactive) | –
C[N+]1(C)[C@@H]2CC[C@H]1CC(OC(=O)C(CO)c1ccccc1)C2 (stereo not given in full) | – | inactive
CCCN | -2.9% [at 78.9 µM] (inactive) | –
CCC(C)Br (stereo not given) | 4.73% [at 78.9 µM] (inactive) | –
CCCCCON=O | -10.9% [at 78.9 µM] (inactive) | –
CCOP(=O)(Sc1ccccc1)Sc1ccccc1 | -0.688% (inactive) | –
O=S1(=O)OCC2C(CO1)C1(Cl)C(Cl)=C(Cl)C2(Cl)C1(Cl)Cl (stereo not given) | -9.77% (inactive) | –
CCC(C)c1cccc(C(C)CC)c1O (stereo not given) | 0.86% (inactive) | –
O=P(Cl)(Cl)Cl | -0.034% [at 78.9 µM] (inactive) | –
CCOP(=O)(OCC)Oc1nc(Cl)c(Cl)cc1Cl | 0.322% (inactive) | –
CCCCN(CCCC)C(=S)[S-].CCCCN(CCCC)C(=S)[S-].[Ni+2] | -6.6% (inactive) | –
O=S1OCC2C(CO1)C1(Cl)C(Cl)=C(Cl)C2(Cl)C1(Cl)Cl (stereo not given) | – | inactive
